Among the data in PubChem BioAssay (NCATS) are Potency, max response and outcome values, retold here.

“And” between values parts separate entries of the source, which are not always exact repeats. Equal values may be shown once. Records with an inconclusive call do not appear. Unmarked numbers belong to inactive results. The source made the active and inactive calls. Calls come from the whole dose curve; as a rule, active = well fitted curve in the direction sought with a large enough effect; inconclusive = small, poorly fitted or top-dose-only effect, or another doubt; inactive = no such curve, though single readings can be large; an effect the other way counts as inactive or inconclusive.

In one assay the test system is TAB113. Kind of assay: qHTS profiling for inhibitors of Plasmodium falciparum proliferation (AID 504749). Note: nearly all actives have a fitted effect of over 60% in size. Note: potency is the fitted concentration of half-maximal effect. The conditions noted are these: P. falciparum in erythrocytes, SYBR Green DNA, 72 h; series mostly up to 28.7 µM. A digest of the protocol: (§1)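 P. falciparum-infected erythrocytes (0.3% parasitemia, 2.5% hematocrit final) were exposed to compounds for 72 h at 37 C in 5% CO2, then lysed with SYBR Green buffer overnight at room temperature; parasite DNA fluorescence was normalized to artemisinin and DMSO controls.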

The subject of the next assay is TAB165. Described as above. Conditions: P. falciparum in erythrocytes, SYBR Green DNA, 72 h; series mostly up to 28.7 µM. The essentials: as §1
Another assay concerns W2. Described as above. Conditions: P. falciparum in erythrocytes, SYBR Green DNA, 72 h; series mostly up to 28.7 µM. The essentials:
as §1

The test system of a further assay is CRL-7250. Kind of assay: Cytotoxic Profiling of Annotated Libraries Using Quantitative High-Throughput Screening (AID 1296008). For max response: % is set by controls: 0 for no effect and ±100 for the full control effect. Note: nearly all actives have a fitted effect of over 60% in size. Note: potency is the fitted concentration of half-maximal effect. Conditions: Five cell lines viability, CellTiter-Glo ATP luminescence, 48-72 h; max response: hits give low values. A digest of the protocol:
(§2)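 Compounds were pin-transferred onto cells and incubated 48 or 72 hr at 37 degree Celsius, 95% humidity. CellTiter-Glo was added, plates sat 10 min at room temperature, then ATP-coupled luminescence was imaged as the viability read-out.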

Assay [1] relates to HaCat. The description is as above. Conditions: Five cell lines viability, CellTiter-Glo ATP luminescence, 48-72 h; max response: hits give low values. A digest of the protocol: as §2
The subject of another assay is KB-3-1. The assay is described as above. Conditions: Five cell lines viability, CellTiter-Glo ATP luminescence, 48-72 h; max response: hits give low values. The essentials: as §2
Assay [2] deals with HACAT. The assay is described as follows: qHTS assay to identify novel small-molecules to repurpose for Merkel cell carcinoma treatment (AID 1296009). Note: nearly all actives have a fitted effect of over 60% in size. Note: potency is the fitted concentration of half-maximal effect. Conditions: MCC and control cell lines, CellTiter-Glo viability, 72 h; at 44.8 µM (top of the series) unless noted. A digest of the protocol: (§3)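 Cells exposed to NPC (8-point) and MIPE (11-point) compound dilutions for 72 hr at 37 degree celsius; viability read by CellTiter-Glo luminescence, normalized to no-cell and DMSO in-plate controls.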

For another assay, the system named is MCC-13. The description is as above. Conditions: MCC and control cell lines, CellTiter-Glo viability, 72 h; series mostly up to 46 µM. A digest of the protocol:
as §3

For the next assay, the system named is MKL-1. The description is as above. Conditions: MCC and control cell lines, CellTiter-Glo viability, 72 h; series mostly up to 46 µM. A digest of the protocol:
as §3

The subject of a further assay is MKL-2. Described as above. The conditions noted are these: MCC and control cell lines, CellTiter-Glo viability, 72 h; series mostly up to 46 µM. A digest of the protocol:
as §3

For another assay, the system named is C33A. Kind of assay: Primary qHTS to identify gynecologic anti-cancer compounds using libraries of approved drugs and bioactive compounds (AID 1345084). Note: % is set by controls: 0 for no effect and ±100 for the full control effect; nearly all actives have a fitted effect of over 55% in size. The conditions noted are these: Gynecologic cancer cell panel viability, ATPlite luminescence, 48 h; series mostly up to 57.5 µM. The essentials: (§4)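 Measured: luminescence after ATPlite addition (15 min, RT). Exposure: 48 h, 37 C, 5% CO2.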

Another assay concerns MCC-26. The assay is described as follows: qHTS assay to identify novel small-molecules to repurpose for Merkel cell carcinoma treatment (AID 1296009). Note: nearly all actives have a fitted effect of over 60% in size. Note: potency is the fitted concentration of half-maximal effect. Conditions: MCC and control cell lines, CellTiter-Glo viability, 72 h; series mostly up to 46 µM. A digest of the protocol:
as §3

In the next assay the test system is WaGa. The assay is described as above. Conditions: MCC and control cell lines, CellTiter-Glo viability, 72 h; series mostly up to 46 µM. The essentials:
as §3

For a further assay, the system named is CASKI. The assay is described as follows: Primary qHTS to identify gynecologic anti-cancer compounds using libraries of approved drugs and bioactive compounds (AID 1345084). Note: % is set by controls: 0 for no effect and ±100 for the full control effect; nearly all actives have a fitted effect of over 55% in size. Conditions: Gynecologic cancer cell panel viability, ATPlite luminescence, 48 h; series mostly up to 57.5 µM. The essentials: as §4
In assay [3] the test system is NIH3T3. Kind of assay: Cytotoxic Profiling of Annotated Libraries Using Quantitative High-Throughput Screening (AID 1296008). For max response: % is set by controls: 0 for no effect and ±100 for the full control effect. Note: nearly all actives have a fitted effect of over 60% in size. Note: potency is the fitted concentration of half-maximal effect. The conditions noted are these: Five cell lines viability, CellTiter-Glo ATP luminescence, 48-72 h; max response: hits give low values. A digest of the protocol:
as §2

In a further assay the test system is CAOV3. The assay is described as follows: Primary qHTS to identify gynecologic anti-cancer compounds using libraries of approved drugs and bioactive compounds (AID 1345084). Note: % is set by controls: 0 for no effect and ±100 for the full control effect; nearly all actives have a fitted effect of over 55% in size. Conditions: Gynecologic cancer cell panel viability, ATPlite luminescence, 48 h; series mostly up to 57.5 µM. A digest of the protocol:
as §4

For a further assay, the system named is HEK293. Kind of assay: Cytotoxic Profiling of Annotated Libraries Using Quantitative High-Throughput Screening (AID 1296008). For max response: % is set by controls: 0 for no effect and ±100 for the full control effect. Note: nearly all actives have a fitted effect of over 60% in size. Note: potency is the fitted concentration of half-maximal effect. Conditions: Five cell lines viability, CellTiter-Glo ATP luminescence, 48-72 h; max response: hits give low values. A digest of the protocol:
as §2

In another assay the test system is UISO. Kind of assay: qHTS assay to identify novel small-molecules to repurpose for Merkel cell carcinoma treatment (AID 1296009). Note: nearly all actives have a fitted effect of over 60% in size. Note: potency is the fitted concentration of half-maximal effect. Conditions: MCC and control cell lines, CellTiter-Glo viability, 72 h; series mostly up to 46 µM. A digest of the protocol:
as §3

The subject of assay [4] is NIH3T3. Described as above. Conditions: MCC and control cell lines, CellTiter-Glo viability, 72 h; at 44.8 µM (top of the series) unless noted. A digest of the protocol: as §3

Regarding `CC(=O)c1ccc2c(c1)N(CCCN1CCC(CCO)CC1)c1ccccc1S2`, the Potency entry in the assay on TAB113, in the assay with TAB165, in the assay on MCC-13, with MKL-1 and with C33A was “inactive” throughout. Besides, the Potency in the assay on W2 is 1.02 µM (active); with MKL-2 it was 21.1 µM (active). Besides, the max response with CRL-7250 is -7.11%; with KB-3-1, -5.25%. The call with HaCat [1] and in the assay with HACAT [2] was inactive.

As to `CC(=O)N/N=C/c1ccc([N+](=O)[O-])o1`, the Potency with TAB165 was 12.6 µM (active); in the assay with MKL-2 it was 6.68 µM (active); in the assay with WaGa it was 23.7 µM (active). The max response in the assay on CRL-7250 was -0.507%; in the assay on KB-3-1, -2.33%. The compound was classed as inactive with HaCat [1] and with HACAT [2]. In addition, the Potency result in the assay on MCC-26, in the assay with C33A and with CASKI was “inactive” throughout.

Consider `CCOC(=O)[C@H](CCc1ccccc1)N[C@@H](C)C(=O)N1Cc2ccccc2C[C@H]1C(=O)O`, for which the max response in the assay with CRL-7250 was -9.56%; with KB-3-1 it was 21.9%; in the assay on NIH3T3 [3], -19.6%. The outcome with HaCat [1] and with HACAT [2] was inactive. Also, the Potency result with MCC-13, in the assay on C33A, with CAOV3 and in the assay on CASKI was “inactive” in each case.

As for `C=C(CC)C(=O)c1ccc(OCC(=O)O)c(Cl)c1Cl`, the Potency was 14.1 µM (active) in the assay with TAB113; 12.6 µM (active) in the assay with TAB165; 8.41 µM (active) in the assay with MKL-1; 15 µM (active) in the assay on MKL-2; 13.3 µM (active) in the assay with WaGa. In addition, the max response was -16.5% with CRL-7250, -11.5% in the assay on HaCat [1], -0.176% with KB-3-1 and -16.2% in the assay with NIH3T3 [3]. Besides, the Potency result in the assay with C33A, in the assay on CAOV3 and with CASKI was “inactive” throughout.

As to `CN(C)CCCOc1nn(Cc2ccccc2)c2ccccc12`, the Potency result in the assay with TAB113, with MCC-13, in the assay with MCC-26, in the assay with MKL-1, in the assay with C33A and with CAOV3 was “inactive” each time. Moreover, the Potency entry in the assay on CASKI was “inactive”. The Potency in the assay with W2 was 2.28 µM (active). Moreover, the max response with CRL-7250 was 1.45%; in the assay on HaCat [1], 3.55%; in the assay with KB-3-1, -14.4% and -24.2%.

`O=C(OCC(O)CO)c1ccccc1Nc1ccnc2cc(Cl)ccc12` (stereo unspecified): the compound was called inactive in the assay with CRL-7250. The max response with HaCat [1] was -6.51%; in the assay on KB-3-1, 1.57%. The Potency result with MCC-13, in the assay on MKL-1, in the assay on C33A, in the assay on CAOV3 and in the assay with CASKI was “inactive” each time.

As to `C[n+]1c2cc(N)ccc2cc2ccc(N)cc21` (tested in a mixture with another compound), the Potency is 6.68 µM (active) in the assay on CRL-7250; 3.35 µM (active) in the assay on HEK293; 11.9 µM (active) in the assay with MCC-13; 15 µM (active) with MCC-26; 2.99 µM (active) in the assay with MKL-1; 0.75 µM (active) with MKL-2. For the same compound, the Potency in the assay on UISO was 2.99 µM (active); in the assay with WaGa, 1.5 µM (active).

Consider `CC(=O)[C@H]1CC[C@H]2[C@@H]3C[C@H](C)C4=CC(=O)CC[C@]4(C)[C@H]3[C@@H](O)C[C@]12C`, for which the call with CRL-7250, with NIH3T3 [3] and with NIH3T3 [4] was inactive. Moreover, the results for the max response with HaCat [1] and in the assay with KB-3-1 were -3.2% and 30.5%, respectively. For the same compound, the Potency result with MCC-13, in the assay with MKL-1, with MKL-2, in the assay on UISO, with WaGa and in the assay with C33A was “inactive” in each case. Further, the Potency result in the assay with CASKI was “inactive”.
